Test results reported in PubChem BioAssay (NCI).
“And” between values parts separate entries of the source, which are not always exact repeats. Equal entries are not always repeated. About 83,000 compounds went through this panel and 20% of them were active in at least one assay; those are over-represented in the sample as a whole.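 Plates (96-well) were seeded with cells, treated with compound at one concentration, and incubated for 48 hours before percent growth was determined.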 The source made the active and inactive calls. How the source made its calls: active means growth percent below 10; inactive means the rest.

Each compound was assayed on MDA-MB-468 breast (assay: NCI-60 one-dose screen, 48 h (100 = growth as untreated, 0 = no growth, -100 = all killed)). Details: 10 µM unless noted.
`COc1ccc(/C(C#N)=C/c2ccccn2)cc1` was tested, and the growth was 89% (inactive) and 82% (inactive). In the case of `CCOC(=O)Nc1nccs1`, the growth is reported as 120% (inactive). In the case of `Cc1cc(Oc2ccccc2)ccc1Nc1ncnc2ccc(-c3cnc(Cl)c(NS(C)(=O)=O)c3)cc12`, the growth is reported as -18.9% (active). In the case of `CCOC(=O)CC(=O)OC`, the growth is reported as 102% (inactive). `CCOC(=O)c1c(NC(=O)c2cccc(C(F)(F)F)c2)sc2c(CN3CCN(C)CC3)c(O)ccc12` was tested, and the growth was -2.41% (active). `COc1cc(-c2nc(SCCC(C)C)nc(Nc3ccc(F)cc3)c2C#N)cc(OC)c1OC` was tested, and the growth was 96.8% (inactive). `O=C1Cc2ccccc2C(=O)N1` was tested, and the growth was 45.8% (inactive). In the case of `COc1ccc(-c2nc(N/N=C/c3c[nH]c4ccccc34)nc(N3CCOCC3)c2C#N)cc1`, the growth is reported as 97.8% (inactive). For `Cc1cc(N)ccc1-c1ccc(N)cc1C`, the growth was 97.5% (inactive). `C#Cc1cc(C(=O)Nc2ccc(CN3CCN(C)CC3)c(C(F)(F)F)c2)ccc1C` was tested, and the growth was 66.5% (inactive). In the case of `CC(C)CCN(CCCNc1c2c(nc3cc(Cl)ccc13)CCCC2)CCC(C)C`, the growth is reported as 22.6% (inactive). In the case of `O=C(O)CC1Sc2ccccc2NC1=O` (stereo not given), the growth is reported as 163% (inactive). For `COc1ccc2c(c1)C(=O)c1c-2c(=O)n(CCCCCCC(=O)NO)c2ccccc12`, the growth was 6.84% (active). For `O=c1[nH]c2ccc(Cl)cc2c2ccccc12`, the growth was 68.1% (inactive). `Brc1ccc2c(c1)CN(C1CCCCC1)CO2` was tested, and the growth was 110% (inactive). `CCN(CC)c1ccc2cc(C(=O)NCCOCCOCCOCCn3cc(CCC(=O)Nc4ccc(C(=O)c5ccc(NC(=O)OC(C)(C)C)cc5)cc4)nn3)c(=O)oc2c1` was tested, and the growth was 51.3% (inactive). For `O=C1c2c(c3c4ccc(Br)cc4oc3c3[nH]c4ccccc4c23)C(=O)N1O`, the growth was 45.3% (inactive). With `COC(=O)c1ccc2[nH]c(O)c(C(=Nc3ccc(N(C)C(=O)CN4CCN(C)CC4)cc3)c3ccc(N)cc3)c2c1` the growth was 62% (inactive). With `COc1ccc(C2CC(c3ccc(N(C)C)cc3)=NN2c2ccc(S(N)(=O)=O)cc2)cc1` (stereo not given) the growth was 57.6% (inactive). In the case of `CN(C)C(C(N)=O)c1ccc(Cl)cc1` (stereo not given), the growth is reported as 99.2% (inactive). For `CCOC(=O)C(C#N)Cc1ccccc1` (stereo not given), the growth was 115% (inactive). `Brc1ccc(-c2cc(-c3ccc4c(c3)OCCO4)n[nH]2)s1` was tested, and the growth was 7.7% (active). With `COc1ccc2c(c1)c(-c1noc(-c3cn(C)c4ncc(F)cc34)n1)cn2C` the growth was 73.5% (inactive). `COc1cc(/C=C2/C=C(c3ccccc3)N(CCc3ccc(S(N)(=O)=O)cc3)C2=O)cc(OC)c1OC` was tested, and the growth was 94.7% (inactive). `COc1ccc(NC(=O)/C(=C/N2C(=O)/C(=C/c3ccc(OC)c(OC)c3)NC2=S)C(C)=O)cc1` was tested, and the growth was 40.1% (inactive). For `O=C(Nc1cccc(Cn2c(=O)[nH]c3ccc(Oc4ncccn4)cc3c2=O)c1)c1cccc(F)c1`, the growth was 49.8% (inactive). For `CC1=C(C(=O)n2c3ccccc3c3ccccc32)C(c2cccc([N+](=O)[O-])c2)C(C(=O)n2c3ccccc3c3ccccc32)=C(C)N1`, the growth was 118% (inactive). With `CC(=O)OC[C@H](O)[C@@]1(O)CC[C@H]2[C@@H]3CCC4=CC(=O)CC[C@]4(C)[C@H]3[C@@H](O)C[C@@]21C` the growth was 112% (inactive). In the case of `CC(=O)c1cccc(NS(=O)(=O)c2cccc(C(=O)Nc3ccc(Br)cc3)c2)c1`, the growth is reported as 1.14% [25 µM] (active). `CCN1C(=S)N(c2ccccc2)C2NC(=O)N(/N=C/C=C/c3ccccc3OC)C21` (stereo not given) was tested, and the growth was 79% (inactive). With `O=S(=O)(Nc1cccc2cc(OS(=O)(=O)c3ccccc3)ccc12)c1ccccc1` the growth was 13.4% (inactive). `Fc1cc(F)cc(C(c2c[nH]c3ccccc23)c2c[nH]c3ccccc23)c1` was tested, and the growth was 111% (inactive). For `O=C1N[C@@H]2[C@@H](O)[C@@H](O)[C@H](O)C[C@H]2c2cc3c(c(O)c21)OCCO3`, the growth was -27.2% (active). `Cc1ccc2nc(SCC(=O)Nc3ccc(-c4nc5ccccc5s4)c(Cl)c3)[nH]c2c1` was tested, and the growth was 101% (inactive). In the case of `FC(F)(F)c1ccc(Cn2cc(CSc3nc4ccccc4s3)nn2)cc1`, the growth is reported as 98.7% (inactive). In the case of `CCC(=O)Nc1nnc(Cc2ccc(OC)c(OC)c2)s1`, the growth is reported as -2.42% (active). In the case of `CN1CC[C@H](c2c(O)cc(O)c3c(=O)cc(-c4ccccc4Cl)oc23)[C@H](O)C1`, the growth is reported as -42.7% (active). `CC[C@@H](C(=O)[C@@H](C)[C@@H](O)[C@H](C)[C@@H]1O[C@@H]([C@@H](CC)C(=O)O)CC[C@@H]1C)[C@H]1OC2(C=C[C@@H](O)[C@]3(CC[C@@](C)([C@H]4CC[C@](O)(CC)[C@H](C)O4)O3)O2)[C@H](C)C[C@@H]1C` (stereo not given in full) was tested, and the growth was -9.66% (active). With `O=C(Nc1cccc(C2=NCCN2)c1)c1cccc(C(=O)Nc2cccc(C3=NCCN3)c2)c1` the growth was 90.8% (inactive). With `COc1ccc(C(=O)OC2C(OC3C(O)COC(O[C@H]4C[C@H]5[C@@H]6CC=C7C[C@@H](O)CC[C@]7(C)[C@H]6CC[C@]5(C)[C@H]4[C@H](C)C(=O)CCC(C)C)C3OC(=O)C(C)C)OCC(O)C2O)cc1` (stereo not given in full) the growth was -2.45% (active).
